Source: PubChem BioAssay (NCATS)
Several values for one entry are separate records, joined by “and”; a condition that tells them apart may be missing. Identical values can stand only once. Inconclusive results are not listed. Unmarked numbers belong to inactive results. Calls come from the whole dose curve; as a rule, active = well fitted cell-killing curve with a large enough effect; inconclusive = small, poorly fitted or top-dose-only effect; inactive = flat fitted curve, though single readings scatter.

Test: Cell Viability - N2a (AID 540);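 note: cells exposed to compound for 40 h at 37 °C; plate controls were DMSO alone for no effect and tamoxifen control for full effect; nearly all actives have a fitted effect of over 45% in size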
Conditions: N2a mouse neuroblastoma cell viability; at 92.2 µM (top of the series)
How it was run: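 N2a mouse neuroblastoma, 1500 cells/well, 5 hr settle; compound 40 hr, 37 °C; CellTiter-Glo 20 min RT; luminescence; Hill-fit AC50.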

In order of falling activity change, negative = cytotoxicity:
1. c1ccc2c(c1)CCCC2  9.97%
2. Clc1nc(Cl)nc(Nc2ccccc2Cl)n1  9.08%
3. S=C=Nc1cccc2ccccc12  6.83%
4. CC(O)CCl (stereo not given)  5.86%
5. C=CC(=C)C  4.7%
6. CCN(CC)c1ccccc1  3.96%
7. Clc1ccc2ccccc2c1  3.7%
8. C=C(Cl)Cl  3.46%
9. O=C(Cl)/C=C/C(=O)Cl  3.07%
10. C1CCC2CCCCC2C1 (stereo not given)  2.93%
11. O=NN(c1ccccc1)c1ccccc1  2.63%
12. CCSC(=O)Cl  2.21%
13. CCCC(=O)Cl  1.63%
14. C=CCOC(=O)c1ccccc1N  1.61%
15. C=C(C)C#N  1.28%
16. Nc1ccccc1Cl  0.502%
17. c1nc[nH]n1  -1.04%
18. Cc1ccc2ccccc2c1  -3.22%
19. O=[N+]([O-])c1ccc(Cl)c(Cl)c1  -3.37%
20. Clc1cccc(C(Cl)(Cl)Cl)n1  -3.54%
21. C=C(C)C(=O)OCC1CO1 (stereo not given)  -4.08%
22. C=CC(=O)OCC  -4.3%
23. Nc1c(Cl)c(Cl)nc(C(=O)O)c1Cl  -4.43%
24. Brc1ccccc1  -4.7%
25. CCOP(=S)(OCC)SCSC(C)(C)C  -4.96%
26. ClCBr  -7.64%
27. CC(C)(C)OOC(C)(C)C  -8.54%
28. CC(C)(c1ccccc1)c1ccc(O)cc1  -9.3%
29. O=NN(CCO)CCO  -10.5%
30. OCC1CO1 (stereo not given)  -10.8%
31. C=CCOC(C)=O  -14.3%
32. Cc1cccc([N+](=O)[O-])c1  -15.4%
33. CCCSC(=O)Cl  -16.5%
34. COc1ccc(C=O)cc1OC  -19.3%
35. Cc1ccc([N+](=O)[O-])cc1C  -25%

For `[O-][Br+2]([O-])O`, the activity change, negative = cytotoxicity was -3.27% and 7.55%.
In the case of `C=CC(N)=O`, the activity change, negative = cytotoxicity is reported as 1.31% and 7.69%.
For `N#CCCCl`, the activity change, negative = cytotoxicity was -2.76% and -3.85%.
With `Cc1ccccc1N` the activity change, negative = cytotoxicity was -19.6% and 1.37%.
With `NC(=S)Nc1ccccc1` the activity change, negative = cytotoxicity was -0.295% and -0.273%.
